Reference: PubChem BioAssay (NCI)
About 83,000 compounds went through this panel and 20% of them were active in at least one assay; those are over-represented in the sample as a whole.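 Testing used 96-well plates and a 48-hour single-concentration exposure. Example: -40 means 40% of the starting cells died.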 Calls of active or inactive are those of the source. How the source made its calls: active means growth percent below 10; inactive means the rest.

Legend:
Assay in all cases: NCI-60 one-dose screen, 48 h (100 = growth as untreated, 0 = no growth, -100 = all killed)
Conditions in all cases: 10 µM unless noted
HCT-15 colon = system: HCT-15 colon
HT29 colon = system: HT29 colon
SNB-75 CNS = system: SNB-75 CNS
SNB-19 CNS = system: SNB-19 CNS
U251 CNS = system: U251 CNS
PC-3 prostate = system: PC-3 prostate
SK-MEL-5 melanoma = system: SK-MEL-5 melanoma
UACC-62 melanoma = system: UACC-62 melanoma
LOX IMVI melanoma = system: LOX IMVI melanoma
SK-MEL-28 melanoma = system: SK-MEL-28 melanoma
SK-MEL-2 melanoma = system: SK-MEL-2 melanoma
EKVX NSCLC = system: EKVX NSCLC
SN12C renal = system: SN12C renal
UO-31 renal = system: UO-31 renal
TK-10 renal = system: TK-10 renal
ACHN renal = system: ACHN renal
CAKI-1 renal = system: CAKI-1 renal
A498 renal = system: A498 renal
CCRF-CEM leukemia = system: CCRF-CEM leukemia
MOLT-4 leukemia = system: MOLT-4 leukemia

Measured: growth

N#Cc1nn(-c2cc(=O)[nH]c3ccc(Br)cc23)c(N)c1C#N
active: PC-3 prostate -86.9% | CCRF-CEM leukemia -32% | MOLT-4 leukemia -16.1%
inactive: HCT-15 colon 99.3% | HT29 colon 94.8% | SNB-75 CNS 87.3% | SNB-19 CNS 105% | U251 CNS 106% | SK-MEL-5 melanoma 101% | UACC-62 melanoma 86.6% | LOX IMVI melanoma 102% | SK-MEL-28 melanoma 101% | SK-MEL-2 melanoma 103% | EKVX NSCLC 87.5% | SN12C renal 87.3% | UO-31 renal 65.7% | TK-10 renal 110% | ACHN renal 91% | CAKI-1 renal 90.5% | A498 renal 105%

C=C1SC(=Nc2ccccc2Cl)N(C(=O)c2sc3ccccc3c2Cl)C1(C)C
inactive: HCT-15 colon 81.4% | HT29 colon 61.6% | SNB-75 CNS 42.6% | SNB-19 CNS 42.9% | U251 CNS 49.2% | PC-3 prostate 30.7% | SK-MEL-5 melanoma 66.7% | UACC-62 melanoma 60% | LOX IMVI melanoma 77.3% | SK-MEL-28 melanoma 113% | SK-MEL-2 melanoma 151% | EKVX NSCLC 54.4% | SN12C renal 78.9% | UO-31 renal 107% | TK-10 renal 107% | ACHN renal 46.1% | CAKI-1 renal 49% | A498 renal 90.5% | CCRF-CEM leukemia 19.8% | MOLT-4 leukemia 20.3%

Cn1c(=O)c2[nH]c(SC/C(=N/O)c3ccc(Br)cc3)nc2n(C)c1=O
active: SNB-75 CNS -27.2% | U251 CNS 1.08% | UACC-62 melanoma -14.2% | UO-31 renal 4.1% | TK-10 renal -30.6% | ACHN renal -58.4% | CAKI-1 renal -45.3% | A498 renal -80%
inactive: HCT-15 colon 76.4% | HT29 colon 70% | SNB-19 CNS 38.6% | PC-3 prostate 49.3% | SK-MEL-5 melanoma 33.4% | LOX IMVI melanoma 36.9% | SK-MEL-28 melanoma 45.6% | SK-MEL-2 melanoma 33.6% | EKVX NSCLC 43.2% | SN12C renal 17% | CCRF-CEM leukemia 83.9% | MOLT-4 leukemia 94.7%

CN1CCN(Cc2ccc(NC(=O)c3cncc(C#Cc4cnc(N)cc4C#N)c3)cc2C(F)(F)F)CC1
active: HT29 colon 5.78% | SK-MEL-5 melanoma 9.34% | UACC-62 melanoma -12.9% | LOX IMVI melanoma -84.6% | SK-MEL-28 melanoma 0.973% | SK-MEL-2 melanoma -65.9% | UO-31 renal 1.25% | CAKI-1 renal -9.35% | A498 renal -8.99% | CCRF-CEM leukemia 6.94% | MOLT-4 leukemia 4.83%
inactive: HCT-15 colon 15.4% | SNB-75 CNS 33.2% | SNB-19 CNS 39.1% | U251 CNS 20.1% | PC-3 prostate 11.7% | EKVX NSCLC 34.3% | SN12C renal 13.5% | TK-10 renal 19.4% | ACHN renal 10.3%

COc1ccc(/C=N/NC(=O)Cn2c(-c3ccc(S(C)(=O)=O)cc3)nc3ccccc32)cc1
inactive: HCT-15 colon 98.8% | HT29 colon 103% | SNB-75 CNS 101% | SNB-19 CNS 100% | U251 CNS 106% | PC-3 prostate 93.2% | SK-MEL-5 melanoma 96.7% | UACC-62 melanoma 90.8% | LOX IMVI melanoma 114% | SK-MEL-28 melanoma 102% | SK-MEL-2 melanoma 107% | EKVX NSCLC 97% | SN12C renal 99.9% | UO-31 renal 75.9% | TK-10 renal 109% | ACHN renal 105% | CAKI-1 renal 93% | A498 renal 95% | CCRF-CEM leukemia 106% | MOLT-4 leukemia 141%

CN(C)CCC(CCN(C)C)(C(=O)O)c1ccccc1
inactive: HCT-15 colon 99.7% | HT29 colon 96.6% | SNB-75 CNS 97.2% | SNB-19 CNS 101% | U251 CNS 102% | PC-3 prostate 92.7% | SK-MEL-5 melanoma 102% | UACC-62 melanoma 103% | LOX IMVI melanoma 106% | SK-MEL-28 melanoma 105% | SK-MEL-2 melanoma 102% | EKVX NSCLC 107% | SN12C renal 98.4% | UO-31 renal 88.3% | TK-10 renal 106% | ACHN renal 98.5% | CAKI-1 renal 95.4% | A498 renal 90.4% | CCRF-CEM leukemia 100% | MOLT-4 leukemia 109%

O=c1cc(-c2ccccc2)nc(SCc2nc3cc(Cl)c(Cl)cc3[nH]2)[nH]1
inactive: HCT-15 colon 98% | HT29 colon 96.4% | SNB-75 CNS 86% | SNB-19 CNS 109% | U251 CNS 99.9% | PC-3 prostate 103% | SK-MEL-5 melanoma 105% | UACC-62 melanoma 105% | LOX IMVI melanoma 98% | SK-MEL-28 melanoma 111% | SK-MEL-2 melanoma 91.3% | EKVX NSCLC 102% | SN12C renal 105% | UO-31 renal 81.7% | TK-10 renal 104% | ACHN renal 97.3% | CAKI-1 renal 93.3% | A498 renal 93.7% | CCRF-CEM leukemia 124% | MOLT-4 leukemia 95.5%
